Compounds without any hit were thinned out: in the full panel of roughly 83,000, 20% have a hit.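 In brief: 96-well plates, 48 h treatment, single concentration, percent growth endpoint.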 A number with no mark means an inactive call. Calls of active or inactive are those of the source. The calls were made as follows: active = growth percent below 10; inactive = the rest.

This assay concerns NCI-H460 lung. The experiment in a line: NCI-60 one-dose screen, 48 h (100 = growth as untreated, 0 = no growth, -100 = all killed). As to conditions: 10 µM unless noted.
As to `Nc1nc2c3ccncc3cc(-c3cccc(Cl)c3)c2c2cnccc12`, the growth is 12.9%.
The value for `O=C1c2cc3c(cc2-c2c1c1ccc(F)cc1c(=O)n2CCCN1CCOCC1)OCO3` was 14.1%.
To `c1ccc(CN2C(c3ccccc3)=Nc3ccccc3C2c2c[nH]c3ccccc23)cc1` (centres undefined) belongs 43.4%; to `O=C1C(Cl)=C(Nc2ccc(S(=O)(=O)c3ccc(NC4=C(Cl)C(=O)c5ccccc5C4=O)cc3)cc2)C(=O)c2ccccc21`, 37.2%; to `CCc1cccc(CC)c1NC(=O)c1sc2nc3c(cc2c1N)CCCC3`, 91.1%.
The value for `COc1cc2[nH]c(C(=O)c3cc(OC)c(OC)c(OC)c3)c(N)c2cc1C#CCO` was 7.9% (active).
For `Cn1cc(-c2csc(-c3cn(C(=O)OC(C)(C)C)c4ccc(Br)cc34)n2)c2cccnc21`, the growth was 62.3%.
Regarding `Fc1cccc(-c2[nH]nc3nc(Nc4cccnc4)sc23)c1`, the growth was 21.2%.
To `O=Cc1nc2ccccc2[nH]1` belongs 109%; to `N#C/C(=C\c1ccc(-c2ccc(Br)cc2)o1)c1nc(-c2ccco2)cs1`, 91.4%.
The value for `C[C@H]1OC(=O)/C=C/[C@@H](O)[C@@H](O)CCCCCCCC[C@@H]1O` was 102%.
To `C=C1C(=O)O[C@H]2[C@H]1CC/C(COC(=O)NCc1cc3ccccc3[nH]1)=C\CC[C@@]1(C)O[C@@H]21` belongs 55.3%; to `Cc1ccc(-c2nn(Cc3cn(-c4cc(C)nc5ccccc45)nn3)c3ncnc(N)c23)cc1`, 68.4%.
Consider `COc1ccc(-c2nc3ncccn3c2-c2nc3ccc(Br)cc3[nH]2)cc1`, for which the growth was 90.1%.

These data come from PubChem BioAssay (NCI).
